Data published in PubChem BioAssay AID651860 (Broad Institute, 2012).
Results with a measured potency or affinity are listed apart. Values without a mark were called inactive. The source made the active and inactive calls.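 Rule for the calls: active = compounds lowering HepG2 cell ATP luminescence with a fitted half-maximal concentration at most twice the top tested dose; inconclusive = flat fit with 30 to 70 percent signal loss, or poor fit; inactive = the rest.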

Test: liver cell line viability loss – HepG2, luminescence plate reader, powder samples, set 2, cytotoxicity control, dose response (AID 651860)
Settings: CellTiter-Glo ATP luminescence, 48 h; series mostly up to 26 µM

Compound | outcome | activity change, negative = cytotoxic
C[C@H](NC(=O)C1CCCC[C@H]1C(=O)O)c1ccccc1 (mixture of isomers) | inactive | 
O=C(O)[C@H]1CCCC[C@H]1C(=O)N1CCC2=C(CCCC2)C1CN1C(=O)c2ccccc2C1=O (some centres undefined) | inactive | 
Cc1ccc(S(=O)(=O)NNc2nc(N3CC(O)CC3C(=O)O)nc3ccccc23)cc1 (centres undefined) | inactive | 
COC(=O)[C@@H]1CCCC[C@@H]1C(=O)N1CCc2ccccc2[C@@H]1CN1C(=O)c2ccccc2C1=O | inactive | 
Cc1cc(C)c(S(=O)(=O)Nc2nc(N(C)C)nc3ccccc23)c(C)c1 | inactive | 
CC(C)OC(=O)C(C(=O)C(F)(F)F)c1cc(NS(=O)(=O)c2ccccc2)c2ccccc2c1O (centres undefined) | inactive | 
O=C(O)[C@H]1CCCC[C@H]1C(=O)N1CCc2ccccc2[C@H]1CNS(=O)(=O)c1ccc([N+](=O)[O-])cc1 | inactive | 
C[C@@H](NC(=O)C1CCCC[C@H]1C(=O)O)c1ccccc1 (mixture of isomers) | inactive | 
O=C1c2ccccc2C(=O)N1CC1=NCCc2ccccc21 | inactive | 
O=C1c2ccccc2C(=O)N1C[C@H]1NCCc2ccccc21 | inactive | 
O=C1c2ccccc2C(=O)N1CC1c2ccccc2CCN1C(=O)Cc1ccccc1 (centres undefined) |  | -3.5% [at 6 µM]
Cc1ccc(S(=O)(=O)NNc2nc(NCC(N)=O)nc3ccccc23)cc1 | inactive | 
O=C(O)C1CCCCC1C(=O)N1CCc2ccccc2C1CN1C(=O)c2ccccc2S1(=O)=O (centres undefined) | inactive | 
O=C(NCCCN1CCOCC1)c1ccccc1C(=O)NC[C@@H]1c2ccccc2CCN1C(=O)C1CCCCC1C(=O)O (some centres undefined) | inactive | 
O=C(NC[C@@H]1c2ccccc2CCN1C(=O)[C@@H]1CCCC[C@@H]1C(=O)O)c1ccccc1 | inactive | 
Cc1ccccc1S(=O)(=O)Nc1cc(C(C(=O)OC(C)C)C(=O)C(F)(F)F)c(O)c2ccccc12 (centres undefined) | inactive | 
O=C(O)C1CCCCC1C(=O)NCC1c2ccccc2CCN1C(=O)Cc1ccccc1 (centres undefined) | inactive | 

Compound | outcome | activity change, negative = cytotoxic
O=C(O)C1CCCCC1C(=O)N1CCc2ccccc2C1CN1C(=O)[C@H]2CCCC[C@H]2C1=O (some centres undefined) | inactive | 
O=C(O)CCCC(=O)N1CCc2ccccc2C1CN1C(=O)c2ccccc2C1=O (centres undefined) | inactive | 
O=C(O)C1CCCCC1C(=O)N1CCc2ccccc2C1c1ccccc1 (centres undefined) | inactive | 
COc1ccccc1CCNC(=O)[C@@H]1c2ccccc2CCN1C(=O)C1CCCCC1C(=O)O (some centres undefined) | inactive | 
O=C(O)[C@H]1CCCC[C@H]1C(=O)N1CCc2ccccc2C1 (racemic) | inactive | 
O=C(O)C1CCCCC1C(=O)N1CCCCC1CN1C(=O)c2ccccc2C1=O (centres undefined) | inactive | 
O=C(NC[C@@H]1c2ccccc2CCN1C(=O)[C@@H]1CCCC[C@@H]1C(=O)O)OCC1c2ccccc2-c2ccccc21 | inactive | 
Cc1ccc(S(=O)(=O)NC(=O)[C@@H]2c3ccccc3CCN2C(=O)[C@@H]2CCCC[C@@H]2C(=O)O)cc1 | inactive | 
Cc1ccc(S(=O)(=O)Nc2cc(C(C(=O)OC(C)C)C(=O)C(F)(F)F)c(O)c3ccccc23)c(C)c1 (centres undefined) | inactive | 
O=S(=O)(Nc1nc(NCC2CCCCC2)nc2ccccc12)c1ccccc1 | inactive | 
O=C(NC[C@@H]1c2ccccc2CCN1C(=O)[C@@H]1CCCC[C@@H]1C(=O)O)c1ccc(CN2CCOCC2)cc1 | inactive | 
O=C(O)[C@H]1CCCC[C@H]1C(=O)N1CCc2ccccc2[C@H]1CNc1nc(Cl)nc2ccccc12 | inactive | 
O=C(O)Cc1ccccc1C(=O)N1CCc2ccccc2[C@H]1CN1C(=O)c2ccccc2C1=O | inactive | 
O=C1c2ccccc2C(=O)N1C[C@@H]1c2ccccc2CCN1C(=O)OCc1ccccc1 | inactive | 
O=C(Cc1ccccc1)NC[C@@H]1c2ccccc2CCN1C(=O)[C@@H]1CCCC[C@@H]1C(=O)O | inactive | 
CCOC(=O)C(C(=O)OCC)c1nc(NS(=O)(=O)c2c(C)cc(C)cc2C)c2ccccc2n1 | inactive | 
O=C(O)[C@H]1C2C=CC(C2)[C@H]1C(=O)N1CCc2ccccc2C1CN1C(=O)c2ccccc2C1=O (some centres undefined) | inactive | 
